Source: PubChem BioAssay (The Scripps Research Institute Molecular Screening Center)
M1 antag: antagonists of human M1 muscarinic receptor; CHO-K1 hM1, Fluo-8 calcium fluorescence, ACh EC80 antagonist; inhibition, % at 3 µM; AID 588852; hit rate 1.3% among 360,000; P11229;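 active = percent inhibition above its own plate's cutoff, namely the mean of that plate's compound wells plus 3 SD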;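 also: peak over basal fluorescence ratio during 140 s after agonist addition; 0% = ACh EC80 plus DMSO and 100% = DMSO alone without agonist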
Target sequence (P11229 whole entry, looked up): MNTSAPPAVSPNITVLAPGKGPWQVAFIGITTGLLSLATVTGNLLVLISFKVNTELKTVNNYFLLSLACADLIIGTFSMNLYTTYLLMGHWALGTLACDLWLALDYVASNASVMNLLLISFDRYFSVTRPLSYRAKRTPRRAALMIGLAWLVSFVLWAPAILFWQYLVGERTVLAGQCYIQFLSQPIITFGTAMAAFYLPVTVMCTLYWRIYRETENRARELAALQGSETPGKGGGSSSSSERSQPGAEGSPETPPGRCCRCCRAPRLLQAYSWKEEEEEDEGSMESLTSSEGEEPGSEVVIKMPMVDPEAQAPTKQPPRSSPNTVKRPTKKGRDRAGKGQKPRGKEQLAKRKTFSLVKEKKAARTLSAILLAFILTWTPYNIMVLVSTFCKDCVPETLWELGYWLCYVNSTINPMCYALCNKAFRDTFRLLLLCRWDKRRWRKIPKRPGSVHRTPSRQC
M1 PAM parental: nonselective activator or artifact in parental CHO-K1 calcium assay. ATP EC20, Fluo-8 calcium fluorescence; 0% at ATP EC20, 100% at ATP max. hit rate 0.02% among 360,000. activation, % at 3 µM;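 active = activation above the run cutoff, the mean activation of all test compounds plus 3 SD, cut at about 40% in these data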;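 also: peak over basal fluorescence ratio in a 140 s read after ATP addition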
CHO-K1 Ca antag: counter-screen for M1 antagonists: effect in parental CHO-K1 cells. ATP-induced calcium, Fluo-8 fluorescence. inhibition, % at 3 µM. hit rate 0.6% among 360,000;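 active = inhibition above a per-plate cutoff, the plate's mean sample inhibition plus 3 SD, cut at about 24% in these data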;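 also: 0% = DMSO plus EC80 ATP and 100% = DMSO alone without ATP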
CHRM1 PAM: potentiates human M1 receptor response to acetylcholine; P11229; CHO-K1 hM1, Fluo-8 calcium fluorescence, ACh EC20; 0% = ACh EC20, 100% = maximal ACh; activation, % at 3 µM; hit rate 0.088% among 360,000; AID 588819; in the data active = activation above about 19%, passing the limit was not always enough
M1 ag: agonists of human M1 muscarinic receptor | CHO-K1 hM1, Fluo-8 calcium fluorescence, agonist mode; 0% DMSO, 100% acetylcholine EC100 | activation, % at 3 µM | hit rate 0.33% among 360,000;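 active = activation above the run's mean compound activation plus 3 SD, cut at about 16% in these data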;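 also: peak over basal fluorescence ratio within a 140 s kinetic read after compound addition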
CHO-K1 Ca ag: M1 agonist counterscreen hit in parental CHO-K1 cells; Fluo-8 calcium fluorescence; scaled to maximal ATP response, vehicle zero; activation, % at 3 µM; hit rate 0.48% among 360,000; in the data active = activation above about 15%;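 also: untransfected CHO-K1 host cells lacking M1 receptor as counterscreen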
Starred values were filed as active, the others as inactive. This is a sample that favours compounds with a hit; in the whole collection about 2.4% have one here.

SMILES	M1 antag	M1 PAM parental	CHO-K1 Ca antag	CHRM1 PAM	M1 ag	CHO-K1 Ca ag
CC(Nc1nc(-c2cccnc2)nc2ccccc12)c1ccc(F)cc1 (stereo not given)	21*	-2	-7	-17	-10	2
CCOC(=O)c1ccc(NC(=O)[C@@H]2CCC(=O)N2C2OC(=O)c3c2ccc(OC)c3OC)cc1 (stereo not given in full)	14	-16	12	-7	-13	0
Cn1c(CCN2CCN(c3ccccn3)CC2)nc2cc(NC(=O)COc3ccc(Cl)cc3)ccc21	95*	1	5	-24	1	14
COc1ccccc1N(C)S(=O)(=O)c1ccc(C(=O)NCC(c2ccco2)N2CCCCC2)cc1 (stereo not given)	6	-1	-3	-4	-7	2
CCC(C(=O)OCC(=O)Nc1cc(Cl)cc(Cl)c1)c1ccccc1 (stereo not given)	0	17	-6	-1	-8	2
C=C(C)CCOC(=O)C(CC(=O)O)NCc1ccco1 (stereo not given)	-6	17	-7	6	-4	0
COc1cc2c(cc1OC)-c1cc(Nc3cccc(C)c3)nc(=O)n1CC2	3	4	0	1	-4	8
CSc1ccc(CN2CCc3c([nH]c4ccccc34)C2)cc1	-9	20	-7	4	-7	15*
S=C(Nc1ccc2nsnc2c1)NC1CCCCC1	5	0	-11	-10	-3	4
CCOC(=O)Cn1nc(C)c(NC(=O)CCc2ccccc2)c1C	-6	2	3	5	-5	0
Cc1ccc(NC(=S)NC2CCSc3ccccc32)cc1 (stereo not given)	79*	-9	-1	-36	-12	7
CC(=O)Oc1ccc(C(=O)Nc2cccc(C(=O)c3ccc(C)c(C)c3)c2)cc1	0	9	1	3	-1	5
Cn1ccc2c(N3CCCCC3)cc3c(c21)C1CCC3C1 (stereo not given)	15	22	-8	-17	-10	1
CCN1CCN(c2ccc(NC(=O)COc3ccccc3Cl)cc2)CC1	32*	-5	3	-15	-5	0
Cc1ccccc1OCc1n(CC(=O)OC2CC(C)CCC2C(C)C)c2ccccc2[n+]1C (stereo not given)	44*	4	10	-33	-13	1
CC(C)Cc1ccc(CN2CCCC(NC(=O)c3ccnn3C)C2)cc1 (stereo not given)	-5	-7	2	-10	0	9
Cc1ccc(-c2csc(=Nc3cccnc3)n2CCCn2ccnc2)cc1C	41*	18	0	-26	-10	8
N#C/C(=C\c1ccc(N2CCCCC2)o1)C(=O)Nc1cccc(Br)c1	66*	-14	58*	-23	68*	54*
COc1ccc(C(CNC(=O)c2cncc(Br)c2)N(C)C)cc1 (stereo not given)	-14	-14	-2	9	-7	0
COC(=O)c1ccc(SCC(=O)NCc2ccccc2)c([N+](=O)[O-])c1	10	-3	-6	-4	-5	1
COc1cccc(CNCc2ccc(OC)c3ccccc23)c1OC	22	-1	12	-9	-1	23*
COc1ccc(C)cc1N(C)C(=O)Cc1c(C(=O)O)n(C)c2ccccc12	3	-10	5	4	-2	0
CCOc1ccc(-c2cc(C(=O)Nc3ccc4c(c3)OCCO4)c3ccccc3n2)cc1	11	5	30*	2	-2	3
CCC(=O)NC(=S)NNC(=O)c1ccc(OC)cc1	0	-3	-12	-1	-4	0
COc1ccc(OCC(=O)Nc2ccc(N3CCN(C(=O)c4ccccc4)CC3)c(Cl)c2)cc1	36*	-23	25*	-14	6	15
O=C(Nc1ccc2c(c1)OCCO2)c1cccc(Cl)c1Cl	-9	-26	14	6	-7	0
CC(OC(=O)c1ccc(Cl)nc1)C(=O)Nc1ccc(S(=O)(=O)N2CCCC2)cc1 (stereo not given)	36*	-8	-3	-25	-7	1
CCOC(=O)C1=CNS(=O)(=O)NC1c1ccc(C(F)(F)F)cc1 (stereo not given)	-16	-8	-10	5	0	0
COc1ccc(C(CNC(=O)c2cccc(S(=O)(=O)NCc3ccccc3)c2)N2CCOCC2)cc1 (stereo not given)	-6	0	4	5	-3	0
